# Columns and labels:
# [1] = target: T1, Serine/threonine-protein kinase TBK1 (Homo sapiens) (UniProt Q9UHD2); conditions: at 10 µM
# T1 sequence (whole entry): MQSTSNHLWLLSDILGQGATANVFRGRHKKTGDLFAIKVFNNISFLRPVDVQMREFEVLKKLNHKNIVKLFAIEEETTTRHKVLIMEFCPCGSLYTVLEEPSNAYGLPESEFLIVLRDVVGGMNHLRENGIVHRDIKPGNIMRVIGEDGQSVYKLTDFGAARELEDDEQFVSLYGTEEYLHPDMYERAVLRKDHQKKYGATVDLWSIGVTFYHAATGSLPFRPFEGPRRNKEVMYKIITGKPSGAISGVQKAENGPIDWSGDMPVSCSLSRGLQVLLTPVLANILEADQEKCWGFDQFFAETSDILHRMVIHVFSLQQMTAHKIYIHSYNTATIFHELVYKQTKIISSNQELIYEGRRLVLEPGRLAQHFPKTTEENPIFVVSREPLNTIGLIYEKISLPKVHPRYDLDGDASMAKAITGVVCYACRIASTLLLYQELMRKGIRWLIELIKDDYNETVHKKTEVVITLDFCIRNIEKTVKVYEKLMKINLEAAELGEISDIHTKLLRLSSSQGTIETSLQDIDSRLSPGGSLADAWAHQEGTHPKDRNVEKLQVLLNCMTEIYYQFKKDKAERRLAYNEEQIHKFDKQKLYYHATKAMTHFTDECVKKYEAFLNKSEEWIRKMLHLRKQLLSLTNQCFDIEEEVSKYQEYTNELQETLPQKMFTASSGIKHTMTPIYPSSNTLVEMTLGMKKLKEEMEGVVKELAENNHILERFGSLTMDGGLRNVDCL
# [2] = target: T2, TGF-beta receptor type-1 (Homo sapiens) (UniProt P36897); conditions: at 1 µM
# T2 sequence (whole entry): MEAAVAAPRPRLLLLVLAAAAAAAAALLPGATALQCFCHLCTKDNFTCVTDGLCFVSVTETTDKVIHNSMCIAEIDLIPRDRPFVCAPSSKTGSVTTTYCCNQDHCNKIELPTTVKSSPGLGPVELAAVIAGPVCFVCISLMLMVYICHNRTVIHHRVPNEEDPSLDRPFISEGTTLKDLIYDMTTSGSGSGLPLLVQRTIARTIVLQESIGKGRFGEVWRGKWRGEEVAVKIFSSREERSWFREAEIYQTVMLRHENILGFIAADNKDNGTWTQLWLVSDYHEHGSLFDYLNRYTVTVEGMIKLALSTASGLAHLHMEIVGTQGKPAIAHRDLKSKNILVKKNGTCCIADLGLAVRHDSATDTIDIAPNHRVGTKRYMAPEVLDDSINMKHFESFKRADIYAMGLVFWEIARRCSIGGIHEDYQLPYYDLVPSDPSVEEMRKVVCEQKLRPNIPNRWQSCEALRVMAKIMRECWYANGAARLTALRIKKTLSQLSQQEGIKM
# [3] = target: T2, TGF-beta receptor type-1 (Homo sapiens); conditions: at 10 µM
# [4] = target: T3, Inhibitor of nuclear factor kappa-B kinase subunit alpha (Homo sapiens) (UniProt O15111); conditions: at 1 µM
# T3 sequence (whole entry): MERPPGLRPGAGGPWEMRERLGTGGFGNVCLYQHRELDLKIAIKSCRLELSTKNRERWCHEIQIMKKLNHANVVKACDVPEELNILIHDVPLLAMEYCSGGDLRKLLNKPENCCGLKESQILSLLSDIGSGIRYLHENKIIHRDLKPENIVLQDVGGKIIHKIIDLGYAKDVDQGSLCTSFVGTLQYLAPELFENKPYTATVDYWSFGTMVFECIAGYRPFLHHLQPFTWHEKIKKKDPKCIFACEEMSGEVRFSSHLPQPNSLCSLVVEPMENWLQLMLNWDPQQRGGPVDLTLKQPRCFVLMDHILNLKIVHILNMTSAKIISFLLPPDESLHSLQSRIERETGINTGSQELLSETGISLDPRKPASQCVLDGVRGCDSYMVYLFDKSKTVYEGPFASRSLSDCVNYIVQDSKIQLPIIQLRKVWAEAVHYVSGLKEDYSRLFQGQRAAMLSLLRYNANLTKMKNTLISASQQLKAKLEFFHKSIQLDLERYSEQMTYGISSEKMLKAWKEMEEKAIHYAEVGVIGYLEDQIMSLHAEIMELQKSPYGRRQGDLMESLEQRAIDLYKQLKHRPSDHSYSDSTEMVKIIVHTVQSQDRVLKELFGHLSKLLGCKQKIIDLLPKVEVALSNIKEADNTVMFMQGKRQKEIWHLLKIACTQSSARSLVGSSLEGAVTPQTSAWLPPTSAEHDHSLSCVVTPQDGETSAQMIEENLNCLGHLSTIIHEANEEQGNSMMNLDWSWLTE
# [5] = target: T3, Inhibitor of nuclear factor kappa-B kinase subunit alpha (Homo sapiens); conditions: at 10 µM
# [6] = target: Insulin receptor (Homo sapiens) (UniProt P06213); conditions: at 1 µM
# Insulin receptor (Homo sapiens), sequence (P06213 28-758 limits assumed): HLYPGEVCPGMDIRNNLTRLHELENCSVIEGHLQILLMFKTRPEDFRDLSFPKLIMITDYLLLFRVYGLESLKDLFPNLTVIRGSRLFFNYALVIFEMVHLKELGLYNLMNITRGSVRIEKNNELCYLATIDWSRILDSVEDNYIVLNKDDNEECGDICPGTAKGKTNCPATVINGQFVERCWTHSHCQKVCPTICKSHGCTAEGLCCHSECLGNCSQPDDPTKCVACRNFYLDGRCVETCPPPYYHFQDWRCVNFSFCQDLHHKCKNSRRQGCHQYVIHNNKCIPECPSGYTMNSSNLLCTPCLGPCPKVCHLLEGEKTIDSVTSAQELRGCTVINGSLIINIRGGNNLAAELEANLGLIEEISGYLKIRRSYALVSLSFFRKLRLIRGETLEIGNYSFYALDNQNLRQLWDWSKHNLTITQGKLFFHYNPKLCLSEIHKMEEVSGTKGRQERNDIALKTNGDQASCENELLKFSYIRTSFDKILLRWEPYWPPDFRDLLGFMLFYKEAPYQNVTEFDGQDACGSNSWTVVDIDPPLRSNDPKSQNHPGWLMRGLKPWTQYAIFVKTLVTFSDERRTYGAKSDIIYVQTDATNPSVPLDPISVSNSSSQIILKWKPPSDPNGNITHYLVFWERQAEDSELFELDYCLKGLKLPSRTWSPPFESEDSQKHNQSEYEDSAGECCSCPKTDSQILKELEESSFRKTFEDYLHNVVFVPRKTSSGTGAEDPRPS
# Insulin receptor (Homo sapiens), sequence (P06213 763-1382 limits assumed): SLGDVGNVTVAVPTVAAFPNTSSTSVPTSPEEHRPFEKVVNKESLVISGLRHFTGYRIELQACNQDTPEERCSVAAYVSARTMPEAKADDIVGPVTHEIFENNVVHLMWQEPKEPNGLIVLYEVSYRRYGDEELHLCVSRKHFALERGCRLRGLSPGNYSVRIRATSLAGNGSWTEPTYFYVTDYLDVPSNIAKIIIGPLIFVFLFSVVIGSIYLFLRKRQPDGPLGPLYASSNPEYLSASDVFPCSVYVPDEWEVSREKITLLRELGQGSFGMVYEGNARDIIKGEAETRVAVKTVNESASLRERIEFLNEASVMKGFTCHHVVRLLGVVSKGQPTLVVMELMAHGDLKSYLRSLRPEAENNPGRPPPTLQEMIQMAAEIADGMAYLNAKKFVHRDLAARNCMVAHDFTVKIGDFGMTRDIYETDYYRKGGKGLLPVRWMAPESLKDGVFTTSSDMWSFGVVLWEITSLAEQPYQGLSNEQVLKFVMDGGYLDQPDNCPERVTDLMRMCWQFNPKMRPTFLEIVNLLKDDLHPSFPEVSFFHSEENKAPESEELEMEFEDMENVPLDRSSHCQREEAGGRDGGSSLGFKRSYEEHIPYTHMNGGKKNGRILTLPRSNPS
# [7] = target: Insulin receptor (Homo sapiens) (UniProt P06213); conditions: at 10 µM
# [8] = target: Insulin receptor (Homo sapiens) (UniProt P06213); conditions: at 1 µM; remark: listed apart in the source
# [9] = target: Insulin receptor (Homo sapiens) (UniProt P06213); conditions: at 10 µM; remark: listed apart in the source
# [10] = target: T4, Interleukin-1 receptor-associated kinase 4 (Homo sapiens) (UniProt Q9NWZ3); conditions: at 1 µM
# T4 sequence (whole entry): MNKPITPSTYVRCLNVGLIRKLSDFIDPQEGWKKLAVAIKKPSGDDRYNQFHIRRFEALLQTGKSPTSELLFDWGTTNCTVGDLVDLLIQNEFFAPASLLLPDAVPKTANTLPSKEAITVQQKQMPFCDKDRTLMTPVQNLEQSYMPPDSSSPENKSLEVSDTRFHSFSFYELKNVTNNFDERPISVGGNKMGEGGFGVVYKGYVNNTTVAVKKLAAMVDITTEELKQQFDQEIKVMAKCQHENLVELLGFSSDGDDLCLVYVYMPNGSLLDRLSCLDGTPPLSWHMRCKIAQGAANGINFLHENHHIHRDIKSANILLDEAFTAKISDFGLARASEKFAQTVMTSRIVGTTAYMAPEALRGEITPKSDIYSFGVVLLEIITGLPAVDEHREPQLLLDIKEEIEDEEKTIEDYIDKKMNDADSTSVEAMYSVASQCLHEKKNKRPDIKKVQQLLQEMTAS
# [11] = target: T4, Interleukin-1 receptor-associated kinase 4 (Homo sapiens); conditions: at 10 µM
# [12] = target: T5, Tyrosine-protein kinase ITK/TSK (Homo sapiens) (UniProt Q08881); conditions: at 1 µM
# T5 sequence (whole entry): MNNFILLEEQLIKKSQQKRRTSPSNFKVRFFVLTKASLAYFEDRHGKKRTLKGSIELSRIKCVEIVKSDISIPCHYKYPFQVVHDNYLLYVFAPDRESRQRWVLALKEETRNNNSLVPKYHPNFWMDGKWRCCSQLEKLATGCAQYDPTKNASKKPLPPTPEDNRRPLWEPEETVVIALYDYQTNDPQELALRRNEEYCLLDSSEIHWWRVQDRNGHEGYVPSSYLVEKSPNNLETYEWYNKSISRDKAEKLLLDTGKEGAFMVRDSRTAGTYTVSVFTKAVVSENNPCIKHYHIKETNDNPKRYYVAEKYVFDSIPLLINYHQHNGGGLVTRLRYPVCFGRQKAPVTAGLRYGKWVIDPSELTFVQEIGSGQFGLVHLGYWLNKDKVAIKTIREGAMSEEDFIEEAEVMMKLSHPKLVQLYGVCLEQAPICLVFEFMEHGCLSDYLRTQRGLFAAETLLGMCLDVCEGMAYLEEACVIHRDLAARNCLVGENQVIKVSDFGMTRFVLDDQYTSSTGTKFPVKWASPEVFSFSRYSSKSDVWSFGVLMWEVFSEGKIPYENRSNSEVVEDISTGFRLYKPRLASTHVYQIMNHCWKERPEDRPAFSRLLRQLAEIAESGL
# [13] = target: Interleukin-1 receptor-associated kinase 1 (Homo sapiens) (UniProt P51617); conditions: at 1 µM
# Interleukin-1 receptor-associated kinase 1 (Homo sapiens), sequence (P51617 whole entry, looked up): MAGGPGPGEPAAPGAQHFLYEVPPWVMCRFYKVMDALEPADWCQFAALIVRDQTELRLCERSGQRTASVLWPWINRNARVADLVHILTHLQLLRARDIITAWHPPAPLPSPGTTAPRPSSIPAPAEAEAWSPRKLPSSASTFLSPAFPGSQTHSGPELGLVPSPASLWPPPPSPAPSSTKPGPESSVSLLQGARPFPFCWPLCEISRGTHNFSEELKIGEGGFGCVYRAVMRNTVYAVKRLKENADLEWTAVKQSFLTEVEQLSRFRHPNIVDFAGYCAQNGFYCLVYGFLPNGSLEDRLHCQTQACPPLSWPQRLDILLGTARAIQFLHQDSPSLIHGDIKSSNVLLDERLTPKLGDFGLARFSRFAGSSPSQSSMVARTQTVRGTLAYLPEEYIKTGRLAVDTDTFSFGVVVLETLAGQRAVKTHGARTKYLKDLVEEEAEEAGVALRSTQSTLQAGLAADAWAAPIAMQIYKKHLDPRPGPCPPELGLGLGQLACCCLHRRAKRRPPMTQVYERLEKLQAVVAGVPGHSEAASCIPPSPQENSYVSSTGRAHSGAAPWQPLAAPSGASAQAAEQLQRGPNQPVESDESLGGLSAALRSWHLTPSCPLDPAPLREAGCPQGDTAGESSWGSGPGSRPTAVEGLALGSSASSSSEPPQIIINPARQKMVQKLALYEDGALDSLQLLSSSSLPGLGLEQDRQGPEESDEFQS
# [14] = target: Interleukin-1 receptor-associated kinase 1 (Homo sapiens) (UniProt P51617); conditions: at 10 µM
# [15] = target: T6, Inhibitor of nuclear factor kappa-B kinase subunit beta (Homo sapiens) (UniProt O14920); conditions: at 1 µM
# T6 sequence (whole entry): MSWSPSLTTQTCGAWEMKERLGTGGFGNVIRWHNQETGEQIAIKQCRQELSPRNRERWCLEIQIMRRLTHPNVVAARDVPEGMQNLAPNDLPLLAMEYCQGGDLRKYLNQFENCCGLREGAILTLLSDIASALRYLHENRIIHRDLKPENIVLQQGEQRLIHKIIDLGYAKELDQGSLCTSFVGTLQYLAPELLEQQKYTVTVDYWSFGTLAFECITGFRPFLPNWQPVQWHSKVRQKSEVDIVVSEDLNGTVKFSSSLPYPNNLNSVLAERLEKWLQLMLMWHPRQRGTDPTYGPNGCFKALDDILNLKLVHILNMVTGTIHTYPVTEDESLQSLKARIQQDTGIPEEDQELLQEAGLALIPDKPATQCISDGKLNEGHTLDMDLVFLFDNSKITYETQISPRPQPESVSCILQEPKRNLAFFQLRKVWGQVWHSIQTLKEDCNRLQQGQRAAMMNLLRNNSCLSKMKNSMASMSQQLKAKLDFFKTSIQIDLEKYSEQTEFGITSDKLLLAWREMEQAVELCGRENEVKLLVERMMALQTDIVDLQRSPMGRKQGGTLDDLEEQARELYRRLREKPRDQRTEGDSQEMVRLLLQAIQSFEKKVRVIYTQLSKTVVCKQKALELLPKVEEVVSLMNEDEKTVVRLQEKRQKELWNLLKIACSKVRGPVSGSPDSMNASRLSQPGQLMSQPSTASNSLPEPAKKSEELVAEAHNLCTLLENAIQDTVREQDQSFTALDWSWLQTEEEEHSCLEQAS
# [16] = target: T6, Inhibitor of nuclear factor kappa-B kinase subunit beta (Homo sapiens); conditions: at 10 µM
# [17] = target: Insulin receptor-related protein (Homo sapiens) (UniProt P14616); conditions: at 10 µM
# Insulin receptor-related protein (Homo sapiens), sequence (P14616 27-742 limits assumed): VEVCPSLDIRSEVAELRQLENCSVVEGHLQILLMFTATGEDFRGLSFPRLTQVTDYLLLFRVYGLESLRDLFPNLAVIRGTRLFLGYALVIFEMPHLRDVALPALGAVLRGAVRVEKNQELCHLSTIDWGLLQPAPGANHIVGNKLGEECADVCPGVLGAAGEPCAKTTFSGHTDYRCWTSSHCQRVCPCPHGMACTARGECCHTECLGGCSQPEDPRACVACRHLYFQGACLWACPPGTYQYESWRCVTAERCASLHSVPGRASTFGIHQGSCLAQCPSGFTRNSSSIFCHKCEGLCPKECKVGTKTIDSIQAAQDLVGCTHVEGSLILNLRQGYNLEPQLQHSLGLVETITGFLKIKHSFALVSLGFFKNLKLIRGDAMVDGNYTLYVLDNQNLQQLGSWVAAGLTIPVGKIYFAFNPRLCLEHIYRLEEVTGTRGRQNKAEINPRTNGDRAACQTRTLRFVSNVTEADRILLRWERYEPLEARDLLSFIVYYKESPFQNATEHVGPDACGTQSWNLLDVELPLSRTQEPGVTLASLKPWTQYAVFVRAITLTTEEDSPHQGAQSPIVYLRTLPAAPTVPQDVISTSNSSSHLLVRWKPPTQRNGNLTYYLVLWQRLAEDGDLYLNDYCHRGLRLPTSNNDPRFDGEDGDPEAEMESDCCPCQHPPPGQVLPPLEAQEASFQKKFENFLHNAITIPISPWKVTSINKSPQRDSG
# Insulin receptor-related protein (Homo sapiens), sequence (P14616 747-1297 limits assumed): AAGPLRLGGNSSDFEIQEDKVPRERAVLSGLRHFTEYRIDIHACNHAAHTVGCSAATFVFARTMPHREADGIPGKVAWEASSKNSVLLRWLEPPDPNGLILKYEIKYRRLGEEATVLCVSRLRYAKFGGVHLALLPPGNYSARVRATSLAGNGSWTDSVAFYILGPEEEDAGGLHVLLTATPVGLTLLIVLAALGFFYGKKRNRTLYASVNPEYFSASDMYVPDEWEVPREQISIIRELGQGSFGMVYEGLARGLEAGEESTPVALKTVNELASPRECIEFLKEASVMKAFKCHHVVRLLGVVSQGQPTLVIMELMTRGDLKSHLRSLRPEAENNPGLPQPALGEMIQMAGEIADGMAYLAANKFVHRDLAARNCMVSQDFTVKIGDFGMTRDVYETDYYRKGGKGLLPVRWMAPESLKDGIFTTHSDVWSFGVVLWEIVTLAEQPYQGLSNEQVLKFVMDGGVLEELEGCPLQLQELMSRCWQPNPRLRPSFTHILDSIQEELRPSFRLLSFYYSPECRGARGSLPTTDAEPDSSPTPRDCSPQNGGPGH
SMILES,residual activity [1],residual activity [2],residual activity [3],residual activity [4],residual activity [5],residual activity [6],residual activity [7],residual activity [8],residual activity [9],residual activity [10],residual activity [11],residual activity [12],residual activity [13],residual activity [14],residual activity [15],residual activity [16],residual activity [17]
Cn1sc(=O)n(Cc2ccccc2)c1=O,55%,77%,72%,91%,93%,93%,82%,96%,93%,74%,76%,97%,,,,,
COc1ccc(Cl)cc1NC(=O)Nc1cc(C)nc2ccccc12,69%,86%,94%,,,,,,,,,,96%,100%,,,
O=C(c1cc2cc(O)ccc2[nH]1)c1cc2cc(O)ccc2[nH]1,2%,79%,80%,109%,77%,,,,,50%,20%,64%,65%,23%,70%,34%,55%
